Experimental data from PubChem BioAssay (Tox21).
Results filed as inconclusive are left out. Activity calls are given as the source filed them. Unless noted, calls come from the whole dose curve; as a rule, active = well fitted curve in the direction sought with a large enough effect in the repeat runs; inconclusive = weak or mixed curves; inactive = no such curve, though single readings can be large; an effect the other way counts as inactive or inconclusive.

Experiments:
[1] = qHTS assay to identify small molecule antagonists of the estrogen related receptor (ERR) signaling pathway from Tox21 library - cell viability counter screen (AID 1224834); note: nearly all actives have a fitted effect of over 30% in size
Method in brief: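 Cytotoxicity of test substances is gauged in the same ERR cells used for the antagonist screen, after 17.5 h of compound treatment at 37 C, by CellTiter-Fluor fluorescence measured after 30 min.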

[2] = biological target: Luciferin 4-monooxygenase (Photinus pyralis) (UniProt P08659); assay: qHTS assay to identify small molecule inhibitors of firefly luciferase (AID 1224835); note: nearly all actives have a fitted effect of over 25% in size
Method in brief: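 Inhibition of purified Photinus luciferase is measured by luminescence. Substrate levels (D-luciferin, ATP) sit at their KM values. Each compound is tested in a concentration series.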

[3] = qHTS assay to identify small molecule agonists of the constitutive androstane receptor (CAR) signaling pathway - cell viability counter screen (AID 1224836); note: nearly all actives have a fitted effect of over 45% in size
Method in brief: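 Counter screen multiplexed with the CAR reporter readout: HepG2 cells co-transfected with hCAR and the CYP2B6-2.2kb construct receive a 15-concentration compound series and 0.75 uM PK11195 (final), then CellTiter-Fluor fluorescence is read after 23 h.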

[4] = qHTS assay to identify small molecule antagonists of the constitutive androstane receptor (CAR) signaling pathway - cell viability counter screen (AID 1224837); note: nearly all actives have a fitted effect of over 45% in size
Method in brief: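 Multiplexed cytotoxicity read-out for the CAR antagonist screen: double-stable HepG2-CYP2B6-hCAR cells co-treated with 50 nM CITCO (final) and compound over 15 concentrations, incubated 23 hr, then assessed by CellTiter-Fluor fluorescence.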

[5] = biological target: Nuclear receptor subfamily 1 group I member 3 (Homo sapiens) (UniProt Q14994); assay: qHTS assay to identify small molecule antagonists of the constitutive androstane receptor (CAR) signaling pathway (AID 1224838); note: nearly all actives have a fitted effect of over 40% in size
Method in brief: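 Compounds were titrated across 15 concentrations onto HepG2 cells double-stably expressing hCAR and a CYP2B6-2.2kb reporter, together with 50 nM CITCO (final). After 24 h at 37 C, luciferase activity was measured by luminescence.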

[6] = biological target: Nuclear receptor subfamily 1 group I member 3 (Homo sapiens) (UniProt Q14994); assay: qHTS assay to identify small molecule agonists of the constitutive androstane receptor (CAR) signaling pathway (AID 1224839); note: nearly all actives have a fitted effect of over 15% in size
Method in brief: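 A 15-concentration quantitative screen uses HepG2 cells co-transfected stably with human CAR and CYP2B6-2.2kb reporter. Treatment lasts 24 h with 0.75 uM PK11195 final present; ONE-Glo luminescence is the signal.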

[7] = qHTS assay to identify small molecule antagonists of the estrogen related receptor signaling pathway with the pleiotropic PPARgamma coactivator (PGC) from Tox21 10K library - cell viability counter screen (AID 1224840; active = well fitted cell-killing curve with a large enough effect in the repeat runs, not every such curve was filed as active; note: nearly all actives have a fitted effect of over 40% in size)
Method in brief: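 Step one, plate 2,000 PGC/ERR cells per well; step two, incubate 6 h at 37 C/5% CO2; step three, pin-transfer compounds; step four, incubate 17.5 h; step five, add CellTiter-Fluor and read fluorescence after 30 min.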

[8] = biological target: Thyrotropin receptor (Homo sapiens) (UniProt P16473); assay: qHTS assay to identify small molecule agonists of the thyroid stimulating hormone receptor (TSHR) signaling pathway (AID 1224843; calls by dose curve; note: nearly all actives have a fitted effect of over 45% in size)
Method in brief: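 Screening of the Tox21 10K collection used HEK293 cells engineered with TSHR at 800 cells per well. After a 30-min room-temperature compound exposure, HTRF cAMP reagents were added and fluorescence recorded 1 h later.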

[9] = qHTS assay to identify small molecule agonists of the hypoxia (HIF-1) signaling pathway - cell viability counter screen (AID 1224844; calls by dose curve; note: nearly all actives have a fitted effect of over 50% in size)
Method in brief: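 Tox21 10K compounds were added to HRE-bla ME-180 cells (0.5% dialyzed FBS) and incubated 17 hrs at 37C; ATP-based CellTiter-Glo luminescence then reported cell viability in the same wells.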

[10] = qHTS assay to identify small molecule agonists of H2AX (AID 1224845; active = well fitted activation curve with a large enough effect in the signal ratio in the repeat runs, not every such curve was filed as active; the % refers to the signal ratio)
Method in brief: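 Phospho-H2AX Ser139 measured by HTRF (ex 320 nm; em 665 and 620 nm) after 24 hr antibody incubation. Compounds, 15 concentrations, 0.76% DMSO, were applied to CHO-K1 cells for 3hr at 37C before lysis.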

[11] = qHTS assay to identify small molecule agonists of the hypoxia (HIF-1) signaling pathway (AID 1224846; active = well fitted activation curve with a large enough effect in the signal ratio in the repeat runs, not every such curve was filed as active; the % refers to the signal ratio)
Method in brief: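 Steps: seed ME-180 HRE-bla cells (2,000/well, 0.5% dialyzed FBS); incubate 5 hrs at 37C; pin-transfer compounds or DMSO; incubate 17 hrs; add LiveBLAzer B/G substrate CCF4-AM; measure reporter activation by FRET.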

[12] = qHTS assay to identify small molecule agonists of H2AX - cell viability counter screen (AID 1224847; calls by dose curve; note: top concentration of the series differs between compounds; nearly all actives have a fitted effect of over 30% in size)
Method in brief: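 We seed wild-type CHO-K1 cells overnight, treat them for 3 hr at 37C with compounds in 15-concentration series, and quantify remaining viability by CellTiter-Glo luminescence.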

[13] = qHTS RealTime-Glo MT Cell Viability Assay in HepG2 cells - 24 hour (AID 1224867); note: nearly all actives have a fitted effect of over 50% in size
Method in brief: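 Real-time, nonlytic viability: 600 HepG2 cells/well mixed with NanoLuc enzyme plus prosubstrate; 5 h settle, compound (DMSO) added by pintool; luminescence monitored over 40 h at 37 C.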

[14] = qHTS RealTime-Glo MT Cell Viability Assay in HEK293 cells - 32 hour (AID 1224868); note: top concentration of the series differs between compounds; nearly all actives have a fitted effect of over 50% in size
Method in brief: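 Cells + reagent dispensed (600 cells/well, HEK293) → 5 h at 37 C/5% CO2 → 23 nL compound in DMSO pinned → 40 h at 37 C → luminescence read at 0, 8, 16, 24, 32, 40 h.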

[15] = A CellTox Green Cytotoxicity Assay to monitor cytotoxicity in HEK293 cells - 0 hour (AID 1224869); note: nearly all actives have a fitted effect of over 50% in size
Method in brief: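 Cytotoxicity was tracked continuously in HEK293 cells by a DNA-binding dye excluded from viable cells. Compounds were transferred in DMSO 5 h after seeding; fluorescence was recorded at intervals up to 40 h.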

[16] = qHTS assay to identify small molecule antagonists of the estrogen related receptor signaling pathway with the pleiotropic PPARgamma coactivator (PGC) from Tox21 10K library (AID 1224841; call rule not given here)
Method in brief: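 Antagonism in this quantitative HTS is taken from loss of luciferase signal in PGC/ERR cells. Cells (2,000/well) are treated with compounds in DMSO after a 6 h settling period and read by One-Glo luminescence after 18 h.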

[17] = qHTS assay to identify small molecule agonists of the estrogen related receptor signaling pathway with the pleiotropic PPARgamma coactivator (PGC) from Tox21 10K library (AID 1224842); note: nearly all actives have a fitted effect of over 15% in size
Method in brief: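 Luminescence from One-Glo (30 min, room temperature) measured after PGC/ERR cells had 18 h at 37 C with pinned compound (23 nL in DMSO). Cells had been seeded at 2,000 per well and pre-incubated 6 h.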

[18] = qHTS assay to identify small molecule antagonists of the estrogen related receptor (ERR) signaling pathway from Tox21 library (AID 1224848); note: nearly all actives have a fitted effect of over 50% in size
Method in brief: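 Antagonist-mode screen of the Tox21 10K library in an NTP-provided ERR reporter cell line; 18 h compound exposure at 37 C, luminescence measured with ONE-Glo.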

[19] = qHTS assay to identify small molecule agonists of the estrogen related receptor (ERR) signaling pathway from Tox21 library (AID 1224849; calls by dose curve; note: nearly all actives have a fitted effect of over 15% in size); settings: ERR reporter cell line, ONE-Glo luciferase, 18 h; at 92.4 µM (top of the series) unless noted
Method in brief: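 Agonist signal is luciferase luminescence from an ERR reporter cell line treated 18 h at 37 C with DMSO-dissolved compounds, read 30 min after ONE-Glo addition at room temperature.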
% is set by controls: 0 for no effect and ±100 for the full control effect.

Sequence of Thyrotropin receptor (Homo sapiens) (P16473 whole entry, looked up): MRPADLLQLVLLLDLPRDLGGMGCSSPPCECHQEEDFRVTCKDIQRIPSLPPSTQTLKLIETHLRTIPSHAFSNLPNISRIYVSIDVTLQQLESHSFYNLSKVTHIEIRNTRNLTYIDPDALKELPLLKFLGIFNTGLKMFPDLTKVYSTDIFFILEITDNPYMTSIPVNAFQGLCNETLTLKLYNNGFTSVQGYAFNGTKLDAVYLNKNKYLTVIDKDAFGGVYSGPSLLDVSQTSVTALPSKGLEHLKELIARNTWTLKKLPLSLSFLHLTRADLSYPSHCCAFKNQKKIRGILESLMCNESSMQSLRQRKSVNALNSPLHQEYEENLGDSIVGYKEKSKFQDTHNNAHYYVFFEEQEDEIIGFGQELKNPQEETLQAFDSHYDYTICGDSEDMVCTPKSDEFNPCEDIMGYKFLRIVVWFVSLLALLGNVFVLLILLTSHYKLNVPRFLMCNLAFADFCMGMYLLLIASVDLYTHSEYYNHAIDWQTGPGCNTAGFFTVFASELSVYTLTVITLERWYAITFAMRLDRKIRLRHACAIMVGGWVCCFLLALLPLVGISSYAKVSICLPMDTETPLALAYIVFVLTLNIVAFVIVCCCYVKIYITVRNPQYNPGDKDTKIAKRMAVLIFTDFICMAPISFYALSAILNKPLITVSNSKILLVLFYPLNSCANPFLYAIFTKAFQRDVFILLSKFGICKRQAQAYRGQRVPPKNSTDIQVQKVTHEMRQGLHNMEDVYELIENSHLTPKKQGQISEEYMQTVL
Sequence of Luciferin 4-monooxygenase (Photinus pyralis) (P08659 whole entry, looked up): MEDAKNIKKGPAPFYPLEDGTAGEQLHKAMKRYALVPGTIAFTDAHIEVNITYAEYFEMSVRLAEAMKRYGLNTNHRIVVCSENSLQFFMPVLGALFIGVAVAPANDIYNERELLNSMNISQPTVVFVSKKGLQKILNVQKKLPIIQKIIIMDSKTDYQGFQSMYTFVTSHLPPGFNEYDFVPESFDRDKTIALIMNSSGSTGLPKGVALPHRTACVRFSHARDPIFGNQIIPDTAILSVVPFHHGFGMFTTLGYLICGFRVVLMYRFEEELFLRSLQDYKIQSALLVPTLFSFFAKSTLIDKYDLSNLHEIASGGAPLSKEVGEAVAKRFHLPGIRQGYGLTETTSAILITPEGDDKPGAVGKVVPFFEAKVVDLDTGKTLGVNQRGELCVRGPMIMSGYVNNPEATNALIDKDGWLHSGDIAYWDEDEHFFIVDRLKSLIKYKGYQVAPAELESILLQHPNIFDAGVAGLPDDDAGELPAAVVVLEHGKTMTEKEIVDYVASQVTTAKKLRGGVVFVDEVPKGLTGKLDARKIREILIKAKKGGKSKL
Sequence of Nuclear receptor subfamily 1 group I member 3 (Homo sapiens) (Q14994 whole entry, looked up): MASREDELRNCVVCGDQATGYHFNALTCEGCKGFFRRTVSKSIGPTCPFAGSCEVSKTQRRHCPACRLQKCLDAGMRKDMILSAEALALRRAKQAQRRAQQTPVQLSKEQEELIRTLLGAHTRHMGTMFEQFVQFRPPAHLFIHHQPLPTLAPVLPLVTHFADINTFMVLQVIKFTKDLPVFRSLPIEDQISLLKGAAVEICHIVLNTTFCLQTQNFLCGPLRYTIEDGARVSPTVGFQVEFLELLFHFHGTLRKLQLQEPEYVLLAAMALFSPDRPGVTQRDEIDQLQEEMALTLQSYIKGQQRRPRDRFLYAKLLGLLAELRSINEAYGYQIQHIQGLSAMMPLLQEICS

O=C(O)c1c(Cl)ccc2cc(Cl)cnc12
inactive: Potency [1] | Potency [2] | Potency [3] | Potency [4] | Potency [5] | Potency [6] | Potency [7] | Potency [8] | Potency [9] | outcome [10] | outcome [11] | Potency [12] | Potency [13] | Potency [14] | outcome [15]

CC[C@H](N)c1ccccc1
inactive: Potency [1] | Potency [2] | Potency [3] | Potency [4] | Potency [5] | Potency [6] | Potency [7] | Potency [8] | Potency [9] | outcome [10] | outcome [11] | Potency [12] | Potency [13] | Potency [14] | outcome [15]

CC(C)(C)C(=O)Cl
inactive: Potency [1] | Potency [2] | Potency [3] | Potency [4] | Potency [5] | Potency [6] | Potency [7] | Potency [8] | Potency [9] | outcome [10] | outcome [11] | Potency [12] | Potency [13] | outcome [15]

O=C/C=C/c1ccco1
inactive: Potency [1] | Potency [2] | Potency [3] | Potency [4] | Potency [5] | Potency [6] | Potency [7] | Potency [9] | outcome [10] | outcome [11] | Potency [12] | Potency [13] | Potency [14] | outcome [15]

COc1cc(CCN)cc(OC)c1OC
inactive: Potency [1] | Potency [2] | Potency [3] | Potency [4] | Potency [5] | Potency [6] | Potency [7] | Potency [8] | Potency [9] | outcome [10] | outcome [11] | Potency [12] | Potency [13] | outcome [15]

C[C@@H](N)[C@@H](O)c1ccccc1
inactive: Potency [1] | Potency [2] | Potency [3] | Potency [4] | Potency [5] | Potency [6] | Potency [7] | Potency [8] | Potency [9] | outcome [10] | outcome [11] | Potency [12] | Potency [13] | Potency [14] | outcome [15]

ClCOCCl
inactive: Potency [1] | Potency [2] | Potency [3] | Potency [4] | Potency [7] | Potency [8] | Potency [9] | outcome [10] | outcome [11] | Potency [12] | Potency [13] | Potency [14] | outcome [15]

CC(=O)CN(CC(C)=O)N=O
inactive: Potency [1] | Potency [2] | Potency [3] | Potency [4] | Potency [7] | Potency [16] | Potency [17] | Potency [8] | Potency [9] | outcome [10] | outcome [11] | Potency [12] | Potency [18] | activity change, positive = activation [19] -3.56% | Potency [13] | Potency [14] | outcome [15]

CCC1(CC)C(=O)C=CNC1=O
inactive: Potency [1] | Potency [2] | Potency [3] | Potency [4] | Potency [7] | Potency [16] | Potency [17] | Potency [8] | Potency [9] | outcome [10] | outcome [11] | Potency [12] | Potency [18] | Potency [13] | Potency [14] | outcome [15]

C=C1CC[C@@]2(O)[C@H]3Cc4ccc(O)c5c4[C@@]2(CCN3CC2CC2)[C@H]1O5
inactive: Potency [1] | Potency [2] | Potency [3] | Potency [4] | Potency [7] | Potency [16] | Potency [17] | Potency [8] | Potency [9] | outcome [10] | Potency [12] | Potency [18] | Potency [13] | Potency [14] | outcome [15]

C=C(Cl)CCl
inactive: Potency [1] | Potency [2] | Potency [3] | Potency [4] | Potency [7] | Potency [8] | Potency [9] | outcome [10] | outcome [11] | Potency [12] | Potency [13] | Potency [14] | outcome [15]

OCC(Cl)CCl (centres undefined)
inactive: Potency [1] | Potency [2] | Potency [3] | Potency [4] | Potency [7] | Potency [9] | outcome [10] | outcome [11] | Potency [12] | Potency [13] | Potency [14] | outcome [15]

C=CC(=O)OCCN(C)C
inactive: Potency [1] | Potency [2] | Potency [3] | Potency [4] | Potency [7] | Potency [16] | Potency [17] | Potency [9] | outcome [10] | outcome [11] | Potency [12] | Potency [18] | Potency [13] | outcome [15]

CC(C)(O)C(Cl)(Cl)Cl
inactive: Potency [1] | Potency [2] | Potency [3] | Potency [4] | Potency [7] | Potency [8] | Potency [9] | outcome [10] | outcome [11] | Potency [12] | Potency [13] | outcome [15]
